Results on seven compounds are retold here after PubChem BioAssay (NCI).

Compounds without any hit were thinned out: in the full panel of roughly 83,000, 20% have a hit.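 Percent growth is the endpoint: 0 to 100 indicates growth inhibition (40 means 60% inhibition), 0 means no net growth, and negative values indicate cell death.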 Unmarked numbers belong to inactive results. Active and inactive are the calls of the source. The calls were made as follows: active = growth percent below 10; inactive = the rest.

Some test systems named below: NCI-H23 lung; NCI-H226 lung; NCI-H322M lung; HOP-62 NSCLC; NCI-H460 lung; HOP-92 NSCLC; NCI-H522 lung; A549/ATCC NSCLC; 786-0 renal; COLO 205 colon; DU-145 prostate; K-562 leukemia; MALME-3M melanoma; MDA-MB-231 breast; RXF 393 renal; SF-268 CNS; SF-295 CNS; SF-539 CNS; UACC-257 melanoma; M14 melanoma.
Common to all, as to test: NCI-60 one-dose screen, 48 h (100 = growth as untreated, 0 = no growth, -100 = all killed)
Common to all, as to conditions: 10 µM unless noted

For the compound `O=C(c1ccc(F)c(Cl)c1)N1c2ccccc2Sc2ccccc21`, the growth in the experiment on NCI-H23 lung was 78.5%; in the experiment on NCI-H226 lung it was 77.3%; in the experiment with NCI-H322M lung it was 102%; in the experiment on HOP-62 NSCLC, 76.6%; in the experiment with NCI-H460 lung, 99.5%; with HOP-92 NSCLC, 37%. Further, the growth in the experiment on NCI-H522 lung is 42.5%; in the experiment on A549/ATCC NSCLC it was 65.6%; in the experiment with 786-0 renal, 79.8%; with COLO 205 colon, 44.7%; in the experiment with DU-145 prostate, 90.3%; in the experiment on K-562 leukemia, 21.5%. The growth in the experiment on MALME-3M melanoma is 64.1%; in the experiment with MDA-MB-231 breast it was 61%; in the experiment with RXF 393 renal, 70.8%; in the experiment with SF-268 CNS it was 66.8%; in the experiment with SF-295 CNS it was 64.3%; in the experiment on SF-539 CNS it was 62.3%. Further, the growth is 61% in the experiment on UACC-257 melanoma and 53.1% with M14 melanoma.
With `C=CC(C)(O)CC/C=C(\CO)C(=O)OC1C(C)OC(O[C@](C)(C=C)CC/C=C(\CO)C(=O)O[C@H]2C[C@@]3(C(=O)OC4OC(CO)C(O)C(O)C4OC4OC(C)C(OC5OC(CO)C(O)C5O)C(OC5OC(CO)C(O)C(O)C5O)C4O)C(CC2(C)C)C2=CCC4[C@@]5(C)CC[C@H](OC6OC(COC7OC(C)C(O)C(O)C7OC7OCC(O)C(O)C7O)C(O)C(O)C6NC(C)=O)C(C)(C)C5CC[C@@]4(C)[C@]2(C)C[C@H]3O)C(O)C1O` (stereo partly specified), the growth in the experiment on NCI-H23 lung was 11.9%; in the experiment with NCI-H226 lung it was 2.06% (active); with NCI-H322M lung, -78.4% (active); in the experiment with HOP-62 NSCLC, -66.9% (active); in the experiment on NCI-H460 lung, 57.8%; with HOP-92 NSCLC it was -46.2% (active). Also, the growth was -58.8% (active) in the experiment with NCI-H522 lung; -37.5% (active) in the experiment with A549/ATCC NSCLC; -77.5% (active) in the experiment with 786-0 renal; -91.2% (active) in the experiment with DU-145 prostate; 22.8% in the experiment on K-562 leukemia; -56.2% (active) in the experiment with MALME-3M melanoma. Further, the growth is -29.8% (active) in the experiment on MDA-MB-231 breast; -31.3% (active) in the experiment with RXF 393 renal; -53.4% (active) with SF-268 CNS; -59.4% (active) in the experiment with SF-295 CNS; 6.98% (active) in the experiment on SF-539 CNS; -53.5% (active) with UACC-257 melanoma.
Take `CC1(C)OC(=O)C(=Cc2cccc(Br)c2)C(=O)O1`: the growth in the experiment on NCI-H23 lung was 103%; with NCI-H226 lung, 96.2%; in the experiment on NCI-H322M lung, 113%; in the experiment with HOP-62 NSCLC it was 88.1%; in the experiment on NCI-H460 lung it was 105%; in the experiment with HOP-92 NSCLC, 85.8%. In addition, the growth in the experiment with NCI-H522 lung was 77.5%; with A549/ATCC NSCLC, 87.9%; with 786-0 renal, 109%; in the experiment with COLO 205 colon, 104%; with DU-145 prostate it was 112%; in the experiment with K-562 leukemia it was 98.6%. Further, the growth in the experiment on MALME-3M melanoma is 108%; in the experiment with MDA-MB-231 breast, 107%; in the experiment with RXF 393 renal it was 96.4%; in the experiment with SF-268 CNS, 102%; in the experiment on SF-295 CNS, 102%; in the experiment with SF-539 CNS, 108%. The growth with UACC-257 melanoma was 85.8%; in the experiment with M14 melanoma it was 109%.
With `NNC(=S)N/N=C/c1ccccn1`, the growth is 30.9% with NCI-H23 lung; 34.3% in the experiment on NCI-H226 lung; 46.2% with NCI-H322M lung; 13% with HOP-62 NSCLC; 9.74% (active) with NCI-H460 lung; 21% in the experiment on HOP-92 NSCLC. The growth is -14.3% (active) with NCI-H522 lung; 46.9% with A549/ATCC NSCLC; 24.4% in the experiment on 786-0 renal; 15% with COLO 205 colon; 34.5% in the experiment on DU-145 prostate; 19.4% with K-562 leukemia. Further, the growth is 54.3% in the experiment on MALME-3M melanoma; 47.2% with MDA-MB-231 breast; 25.2% in the experiment on RXF 393 renal; 42.9% with SF-268 CNS; 33.5% in the experiment with SF-295 CNS; 11.2% in the experiment with SF-539 CNS. Also, the growth in the experiment with UACC-257 melanoma is 45.7%; with M14 melanoma, 23.7%.
In the case of `CN1CCCc2cc(/C=C3/SC(=S)N(CCc4ccc(O)cc4)C3=O)ccc21`, the growth was 94.1% with NCI-H23 lung; 88.5% in the experiment with NCI-H226 lung; 95.1% with NCI-H322M lung; 101% in the experiment with HOP-62 NSCLC; 95.1% in the experiment with NCI-H460 lung; 48.3% in the experiment on HOP-92 NSCLC. Besides, the growth in the experiment with NCI-H522 lung is 43.8%; in the experiment on A549/ATCC NSCLC, 87.3%; in the experiment with 786-0 renal, 87.6%; with COLO 205 colon, 112%; in the experiment on DU-145 prostate it was 85.9%; in the experiment on K-562 leukemia, 27.6%. In addition, the growth was 96.6% in the experiment on MALME-3M melanoma; 81.8% in the experiment on MDA-MB-231 breast; 94.6% in the experiment with RXF 393 renal; 76.3% with SF-268 CNS; 99.7% with SF-295 CNS; 84.8% in the experiment on SF-539 CNS. Also, the growth is 93.2% in the experiment with UACC-257 melanoma and 78.6% in the experiment with M14 melanoma.
For `CS(=O)(=O)Cc1cnc(C2OCCO2)s1`, the growth in the experiment with NCI-H23 lung was 107%; in the experiment with NCI-H226 lung, 96.4%; in the experiment on NCI-H322M lung, 100%; with HOP-62 NSCLC it was 113%; in the experiment with NCI-H460 lung it was 112%; with HOP-92 NSCLC, 82.4%. For the same compound, the growth is 88.7% in the experiment with NCI-H522 lung; 94.8% in the experiment with A549/ATCC NSCLC; 104% with 786-0 renal; 106% in the experiment with DU-145 prostate; 125% in the experiment on K-562 leukemia; 92.7% in the experiment on MALME-3M melanoma. Besides, the growth with MDA-MB-231 breast is 109%; in the experiment on RXF 393 renal, 116%; with SF-268 CNS, 93.1%; in the experiment on SF-295 CNS, 98%; with SF-539 CNS, 94.7%; in the experiment with UACC-257 melanoma it was 98.8%. The growth in the experiment with M14 melanoma is 99.9%.
Regarding `CC1(C)C2CC=C(/C=N/NC(=O)C3CCC(=O)N3)C1C2` (stereo unspecified), the growth in the experiment with NCI-H23 lung is 97.7%; with NCI-H226 lung it was 106%; in the experiment with NCI-H322M lung, 107%; in the experiment on HOP-62 NSCLC, 110%; with NCI-H460 lung it was 102%; with HOP-92 NSCLC, 99.5%. The growth with NCI-H522 lung was 99.9%; with A549/ATCC NSCLC, 104%; in the experiment on 786-0 renal it was 101%; in the experiment with DU-145 prostate, 113%; in the experiment with K-562 leukemia, 99.4%; in the experiment with MALME-3M melanoma it was 105%. In addition, the growth in the experiment on MDA-MB-231 breast was 122%; in the experiment with RXF 393 renal, 121%; in the experiment with SF-268 CNS, 101%; in the experiment with SF-295 CNS, 97.4%; in the experiment on SF-539 CNS, 100%; with UACC-257 melanoma, 102%. Besides, the growth in the experiment with M14 melanoma is 107%.
